This is an account of results in PubChem BioAssay (NCATS).

Test [1] deals with Cytochrome P450 3A7 (Homo sapiens) (UniProt P24462). The test is described as follows: Cytochrome P450 family 3 subfamily A member 7 (CYP3A7) small molecule antagonists: luciferase biochemical qHTS assay (AID 1963596). Note: % is set by controls: 0 for no effect and ±100 for the full control effect; nearly all actives have a fitted effect of over 40% in size. The procedure, abridged:
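Recombinant CYP3A7 P450-Glo luminescent assay: enzyme-proluciferin substrate mix preincubated with compound 10 min at room temperature, reaction started with NADPH regeneration system for 1 h. Luciferin detected by luminescence; ketoconazole as positive control.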

Test [2] is described as follows: Viability qHTS for spleen associated tyrosine kinase inhibitor (SYKi) naive MV4-11 cells (AID 1963823). Note: nearly all actives have a fitted effect of over 40% in size. Note: potency is the fitted concentration of half-maximal effect. The method in brief:
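CellTiter-Glo luminescence, 10 min room-temperature incubation, gave viability. Cells: naive MV4-11 (500/well), treated 72 hr at 37 C, 5% CO2.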
For orientation: In qHTS, concentration-response curves come from the screen itself.

Test [3] can be described thus: Viability qHTS for spleen associated tyrosine kinase inhibitor (SYKi) drug resistant MV4-11 cells (AID 1963824). Note: nearly all actives have a fitted effect of over 35% in size. Note: potency is the fitted concentration of half-maximal effect. The procedure, abridged:
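CellTiter-Glo luminescence, read 10 min after reagent addition, reports viability after a 72 hr compound exposure. Cells are an MV4-11 line made resistant to SYK inhibition, seeded at 500 per well onto compound-containing plates.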

Test [4] can be described thus: Cellular viability qHTS for adrenocortical cancer (ACC) cell line SW-13 (AID 1963989).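 For activity (max response): cells grown in serum-free medium with ITS supplement; % is set by controls: 0 for no effect and ±100 for the full control effect.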 Note: nearly all actives have a fitted effect of over 65% in size. Note: potency is the fitted concentration of half-maximal effect. As to conditions: SW-13 ACC cells viability, CellTiter-Glo, 48 h; activity (max response): stronger effect = lower value. The method in brief: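 SW-13 cells in ITS-supplemented serum-free DMEM were plated overnight, then exposed for 48 h at 37C to compound titrations (up to 46 uM final). Viability was read by CellTiter-Glo luminescence; four-parameter logistic fits gave IC50 and efficacy.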

A short description of test [5]: Cellular viability qHTS for adrenocortical cancer (ACC) cell line NCI-H295R (AID 1963990). Note: nearly all actives have a fitted effect of over 60% in size. Note: potency is the fitted concentration of half-maximal effect. The method in brief:
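Luminescent ATP read-out (CellTiter-Glo, 20 min RT) after 48 h drug exposure of NCI-H295R cells; a titration up to 46 uM final. Data normalized to doxorubicin (100% inhibition) and DMSO (0%); 4-parameter fit gives IC50, max response.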

“And” between values parts separate entries of the source, which are not always exact repeats. Equal entries are not always repeated. Inconclusive results are not listed. Values without a mark were called inactive. The source made the active and inactive calls. Calls come from the whole dose curve; as a rule, active = well fitted curve in the direction sought with a large enough effect; inconclusive = small, poorly fitted or top-dose-only effect, or another doubt; inactive = no such curve, though single readings can be large; an effect the other way counts as inactive or inconclusive.

Cytochrome P450 3A7 (Homo sapiens), sequence (P24462 whole entry, looked up): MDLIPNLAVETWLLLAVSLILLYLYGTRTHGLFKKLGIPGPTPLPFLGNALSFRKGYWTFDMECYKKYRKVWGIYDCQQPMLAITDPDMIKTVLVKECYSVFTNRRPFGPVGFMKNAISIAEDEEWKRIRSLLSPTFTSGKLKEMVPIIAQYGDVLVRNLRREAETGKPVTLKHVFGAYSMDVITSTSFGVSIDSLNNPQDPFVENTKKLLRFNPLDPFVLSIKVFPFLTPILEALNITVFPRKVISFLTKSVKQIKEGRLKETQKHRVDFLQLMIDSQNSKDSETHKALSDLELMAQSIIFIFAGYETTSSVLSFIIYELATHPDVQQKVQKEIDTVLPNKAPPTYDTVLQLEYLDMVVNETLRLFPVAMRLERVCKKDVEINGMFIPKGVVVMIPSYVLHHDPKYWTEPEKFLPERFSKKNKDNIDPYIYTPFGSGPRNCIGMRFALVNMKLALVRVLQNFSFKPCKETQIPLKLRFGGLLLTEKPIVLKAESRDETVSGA

For `C/C=C1\[C@H]2C=C(C)C[C@]1(N)c1ccc(=O)[nH]c1C2`, the Potency entry in test [1], in test [2], in test [3] and in test [5] was “inactive” throughout. In addition, the activity (max response) in test [4] was 12.5%.

As to `CC(=O)N(CC(O)CN(C(C)=O)c1c(I)c(C(=O)NCC(O)CO)c(I)c(C(=O)NCC(O)CO)c1I)c1c(I)c(C(=O)NCC(O)CO)c(I)c(C(=O)NCC(O)CO)c1I` (stereo not given), the Potency entry in test [1], in test [2], in test [3] and in test [5] was “inactive” each time. Also, the activity (max response) in test [4] is 14.1%.

Take `CC(=O)CCCCn1c(=O)c2c(ncn2C)n(C)c1=O`: the Potency result in test [1], in test [2], in test [3] and in test [5] was “inactive” each time. For the same compound, the activity (max response) in test [4] was 7.09%.

`CC[C@H]1OC(=O)[C@H](C)[C@@H](O[C@H]2C[C@@](C)(OC)[C@@H](O)[C@H](C)O2)[C@H](C)[C@@H](O[C@@H]2O[C@H](C)C[C@H](N(C)C)[C@H]2O)[C@](C)(O)C[C@@H](C)CN(C)[C@H](C)[C@@H](O)[C@]1(C)O`: the Potency entry in test [1], in test [2], in test [3] and in test [5] was “inactive” each time. Further, the activity (max response) in test [4] was -23.1%.

For `CC1(C)OC(=O)Nc2ccc(Br)cc21`, the Potency entry in test [1], in test [2], in test [3] and in test [5] was “inactive” in each case. The activity (max response) in test [4] is 14.6%.

Take `O=C(O)Cc1cccc2ccccc12`: the Potency result in test [1], in test [2], in test [3] and in test [5] was “inactive” throughout. Also, the activity (max response) in test [4] was 3.96% and 12.8%.

Regarding `COc1cc2c(cc1OC(C)C)[C@H](c1ccc(Cl)cc1)N(c1ccc(N(C)CC3CCC(N4CCN(C)C(=O)C4)CC3)cc1)C(=O)C2` (stereo not given in full), the Potency result in test [1] is “inactive”. The Potency in test [2] is 11.8 µM (active); in test [3] it was 9.2 µM (active) and 8.33 µM (active); in test [4], 25.1 µM (active); in test [5], 22.4 µM (active).

For `CC(C)NNC(=O)c1ccncc1`, the Potency result in test [1], in test [2], in test [3] and in test [5] was “inactive” each time. Further, the activity (max response) in test [4] was 1.43%.

Turning to `CCN(CC)CCNC(=O)COc1ccc(Cl)cc1`, the Potency entry in test [1], in test [2], in test [3] and in test [5] was “inactive” in each case. The activity (max response) in test [4] was 6.48%.

Consider `CC(C)CCCC(C)NCCC(C)C` (stereo not given), for which the Potency result in test [1], in test [2], in test [3] and in test [5] was “inactive” each time. Moreover, the activity (max response) in test [4] is -7.26%.

In the case of `O=C(O)c1ccc(S(=O)(=O)N(Cl)Cl)cc1`, the Potency entry in test [1], in test [2], in test [3] and in test [5] was “inactive” in each case. Moreover, the activity (max response) in test [4] was 9.06%.

In the case of `Cc1scc2c1N(C(=O)CN1CCN(C)CC1)c1ccccc1NC2=O`, the Potency entry in test [1], in test [2], in test [3] and in test [5] was “inactive” throughout. In test [4], the activity (max response) is 2.88%.

On to `O=C(O)CCCCC(=O)O`, for which the Potency result in test [1], in test [2], in test [3] and in test [5] was “inactive” throughout. In addition, the activity (max response) in test [4] is 10.5%.

As for `CN(C)CC[C@@H](c1ccc(Br)cc1)c1ccccn1`, the Potency entry in test [1], in test [2], in test [3] and in test [5] was “inactive” in each case. For the same compound, in test [4], the activity (max response) was 2.25%.

Regarding `CN(C)CC[C@@H](c1ccc(Cl)cc1)c1ccccn1`, the Potency entry in test [1], in test [2], in test [3] and in test [5] was “inactive” throughout. Further, the activity (max response) in test [4] was 7.75%.

Turning to `O=c1[nH]c(=O)n([C@H]2CCCO2)cc1F`, the Potency entry in test [1] and in test [5] was “inactive” in each case. The Potency was 14.6 µM (active) in test [2]; 10.6 µM (active) and 9.2 µM (active) in test [3]. For the same compound, in test [4], the activity (max response) is -5.11%.

With `C[C@H]1O[C@@H](O[C@H]2[C@@H](O)C[C@H](O[C@H]3[C@@H](O)C[C@H](O[C@H]4CC[C@@]5(C)[C@H](CC[C@@H]6[C@@H]5C[C@@H](O)[C@]5(C)[C@@H](C7=CC(=O)OC7)CC[C@]65O)C4)O[C@@H]3C)O[C@@H]2C)C[C@H](O)[C@@H]1O`, the Potency entry in test [1] was “inactive”. Further, the Potency was 103 nM (active) and 118 nM (active) in test [2]; 58 nM (active) and 118 nM (active) in test [3]; 0.0708 µM (active) in test [4]; 0.126 µM (active) in test [5].

Take `O=C1O[C@H]([C@@H](O)CO)C(O)=C1O`: the Potency result in test [1], in test [2], in test [3] and in test [5] was “inactive” throughout. In addition, in test [4], the activity (max response) is 0.904%.

Turning to `CC(=O)Oc1c(C)c(C)c2c(c1C)CC[C@@](C)(CCC[C@H](C)CCC[C@H](C)CCCC(C)C)O2`, the Potency entry in test [1], in test [2], in test [3] and in test [5] was “inactive” each time. For the same compound, the activity (max response) in test [4] is 2.68%.

Regarding `C=Cc1c(C)c2cc3[nH]c(cc4nc(cc5nc(cc1[nH]2)C(C)=C5CCC(=O)O)C(CCC(=O)O)=C4C)c(C)c3C=C`, the Potency result in test [1], in test [2], in test [3] and in test [5] was “inactive” throughout. The activity (max response) in test [4] is -8.14%.

For `CCOc1ccc(NC(C)=O)cc1`, the Potency entry in test [1], in test [2], in test [3] and in test [5] was “inactive” each time. The activity (max response) in test [4] is -8.62%.

In the case of `CC1(C)O[C@@H]2C[C@H]3[C@@H]4C[C@H](F)C5=CC(=O)C=C[C@]5(C)[C@@]4(F)[C@@H](O)C[C@]3(C)[C@]2(C(=O)CO)O1`, the Potency result in test [1], in test [2] and in test [5] was “inactive” in each case. Moreover, the Potency in test [3] was 20.9 µM (active). For the same compound, the activity (max response) in test [4] is -5.78% and 9.51%.
